From PubChem BioAssay AID1645850 (National Center for Advancing Translational Sciences (NCATS), 2021)
Records with an inconclusive call do not appear. Active and inactive are the calls of the source. The call rests on the fitted dose curve; in most records, active means well fitted curve in the direction sought with a large enough effect in the repeat runs; inconclusive means weak or mixed curves, or another doubt; inactive means no such curve, though single readings can be large or run the other way.

Test: Comparison of Janus kinase inhibitors to block the type I interferon pathway in human skeletal muscle cells: CTG Counterscreen
Settings: human skeletal muscle cells viability, CellTiter-Glo ATP luminescence; series mostly up to 45.9 µM
Excerpt: Assay Submitter (PI): Travis B. Kinder Ph.D.
National Center for Advancing Translational Sciences (NCATS)
The family of Janus kinases (JAK1, JAK2, JAK3, TYK2) mediate signal transduction from cytokine receptors through phosphorylation and activation of intracellular signaling pathways and transcription factors. Small molecule antagonists of JAKs (jakinibs) have been developed with varying selectivity for the use in malignancies and immune regulation. […] We have assayed a library of 48 jakinibs for their ability to inhibit the JAK1/TYK2-dependent type I interferon (IFN) - major histocompatibility complex (MHC) class I pathway in human skeletal muscle cells genome-engineered to fuse a pro-luminescent HiBiT peptide to endogenous MHC class I.
The assay utilized CRISPR/Cas9 genome-engineered immortalized human myoblasts, C25cl48, where a pro-luminescent reporter HiBit was fused to the C-terminus of endogenous MHC class I allele HLA-B*08:01 (HLA-B HiBit myoblasts) (Kinder et al., 2020). HiBit is an 11 amino acid fragment of NanoLuc luminescent reporter (Promega Corporation), and when complexed to the larger LgBit fragment, the reconstituted enzyme produces light in the presence of furimazine substrate. Briefly, HLA-B HiBit myoblasts were plated into 1536-well plates, treated with 4.0 ng/ml human IFN-beta and 48 jakinibs in an 11-point, 1:3 titration with a high final concentration of 46 uM. After 24 hrs of treatment, cells were assayed by CellTiter-Glo Luminescent Cell Viability Assay (Promega) and luminescence measured by a ViewLux 1430 Ultra HTS (Perkin Elmer).
1. Kinder TB, Dranchak PK, Inglese J. High-Throughput Screening to Identify Inhibitors of the Type I Interferon-Major Histocompatibility Complex Class I Pathway in Skeletal Muscle. ACS Chem Biol. 2020 Jul 17;15(7):1974-1986. doi: 10.1021/acschembio.0c00343
PROTOCOL TABLE (as described by Inglese et al., 2007)
SEQUENCE No. (e.g., 1, 2, 3, etc.); PARAMETER (e.g., Cells, Incubation, Reagent, etc.); VALUE; DESCRIPTION
1a; Cells; 5 uL; Seed 250 cells/well with a Multidrop Combi (Thermo Scientific) into two Greiner 1536 well white/solid bottom, high base, TC plates (789173-F) in 5 ul/well of growth medium (GM) without dexamethasone into columns 1+2
1b; Cells; 5 uL; Seed 250 cells/well with a Multidrop Combi (Thermo Scientific) into two Greiner 1536 well white/solid bottom, high base, TC plates (789173-F) in 5 ul/well of GM without dexamethasone + 4 ng/ml IFN-beta into columns 3 - 48. Add metal lids with gas-exchange holes.
2; Incubate; 30 min; Incubate at 37C, 5% CO2, 95% RH
3; Compounds; 23 nl; Transfer DMSO control and library compounds in DMSO with Pin Tool (Wako)
4; Incubate; 24 hrs; Incubate at 37C, 5% CO2, 95% RH
5; Dispense; 2.5 ul; Add CellTiter Glo lytic reagent with a BioRAPTR FRD (Beckman Coulter)
6; Incubate; 10 min; Incubate in the dark at ambient temperature for lysis
7; Detector; 5 sec; Measure luminescence with ViewLux 1430 Ultra HTS (Perkin Elmer). Settings: Exposure = 2 sec, Gain = High, Speed = Slow, Binning = 2X
NOTES (numbers refer to sequence above)
1; HLA-B HiBit myoblasts cultured in GM - 4:1 ratio DMEM Glutamax (Thermo Fisher, 10566) : M199 (Thermo Fisher, 11150), 10% FBS (Hyclone Standard), 1% Pen/Strep, 50 ug/ml fetuin, 10 ng/ml hEGF, 1 ng/ml bhFGF, 10 ug/ml insulin, 0.4 ug/ml dexamethasone (supplements from Promocell, C-39360). […] Recombinant human IFN-beta (Peprotech, 300-02BC) was reconstituted in water, diluted in GM, and aliquots stored at -80C until day of use.
3; Control plate contained DMSO in columns 1 and 4, digitonin (Sigma, D141) cytotoxicity control in DMSO at 20 mM in column 2, and ruxolitinib (Selleckchem, S1378) inhibitor control in DMSO 16-point, 1:2 titration, high concentration = 17 mM in column 3. Digitonin and ruxolitinib stocks were reconstituted at 20 and 50 mM in DMSO and aliquots stored at -20C. […]
For `Cc1oncc1C(=O)Nc1ccc(C(F)(F)F)cc1`, the outcome was “inactive”.
With `CC(C)(C)NS(=O)(=O)c1ccc(-c2ccc3[nH]nc(N)c3c2)cc1` the outcome was “inactive”.
For `CCS(=O)(=O)N1CC(CC#N)(n2cc(-c3ncnc4[nH]ccc34)cn2)C1`, the outcome was “inactive”.
With `Cc1cc(Nc2cc(CN3CCOCC3)c3nc(C)c(Cc4ccc(Cl)cc4F)n3n2)n[nH]1` the outcome was “inactive”.
With `CC[C@@H]1CN(C(=O)NCC(F)(F)F)C[C@@H]1c1cnc2cnc3[nH]ccc3n12` the outcome was “inactive”.
With `O=C(Nc1ccnc(NC(=O)C2CC2)c1)c1c(Cl)cccc1Cl` the outcome was “inactive”.
In the case of `CC(C)(O)C(=O)N1CCN(c2ccc(C(F)(F)F)c(C3=C(c4c[nH]c5ccccc45)C(=O)NC3=O)c2)CC1`, the outcome is reported as “inactive”.
With `NC(=O)c1cnc2[nH]ccc2c1NC1C2CC3C[C@H]1CC(O)(C3)C2` (some centres not stated) the outcome was “inactive”.
With `CN(C)c1ccc(Nc2nc(N)n(C(=O)c3c(F)cccc3F)n2)cc1` the outcome was “inactive”.
For `N#C/C(=C\c1ccc(O)c(O)c1)C(=O)NCc1ccccc1`, the outcome was “inactive”.
In the case of `CCCS(=O)(=O)NC1CC(N(C)c2ncnc3[nH]ccc23)C1` (configuration not stated), the outcome is reported as “inactive”.
With `CN1CCN(c2cccc(Nc3nc4c(-c5ccc(S(C)(=O)=O)cc5)cccn4n3)c2)CC1` the outcome was “inactive”.
In the case of `C[C@@H]1CCN(C(=O)CC#N)C[C@@H]1N(C)c1ncnc2[nH]ccc12`, the outcome is reported as “inactive”.
In the case of `CC(C)(C)NC(=O)Nc1cccc(Nc2ncc(F)c(NC(C)(C)CO)n2)c1`, the outcome is reported as “inactive”.
With `CCn1c(C(=O)N(C2CC2)C2CC2)cc2c3c(ncn3C)c(Nc3cc(C)n(C)n3)nc21` the outcome was “inactive”.
For `C=CC(=O)Nc1ccc(F)c(-c2ncnc3[nH]cc(C(=O)OCC)c23)c1`, the outcome was “inactive”.
For `CNS(=O)(=O)CC1CCC(N(C)c2ncnc3[nH]ccc23)CC1` (configuration not stated), the outcome was “inactive”.
In the case of `N#CC[C@H](C1CCCC1)n1cc(-c2ncnc3[nH]ccc23)cn1`, the outcome is reported as “inactive”.
For `O=C(Nc1ccc(-c2ccnc(Nc3ccc(N4CCOCC4)cc3)n2)cc1)[C@@H]1CCCN1`, the outcome was “inactive”.
For `CCS(=O)(=O)N1CCN(c2ccc(Nc3ncc(C(N)=O)c(NC4CC4)n3)cc2)CC1`, the outcome was “inactive”.
For `CC(C)(C)c1nc2c3cc[nH]c(=O)c3c3cc(F)ccc3c2[nH]1`, the outcome was “inactive”.
With `Cn1cc(Nc2nccc(N3C[C@H]4CC[C@@H](C3)N4C(=O)[C@@H]3CC3(F)F)n2)cn1` the outcome was “inactive”.
In the case of `CC1(C)CN(C(=O)c2ccc(-c3cccc4nc(NC(=O)C5CC5)nn34)cc2)C1`, the outcome is reported as “inactive”.
In the case of `N#CCNC(=O)c1ccc(-c2ccnc(Nc3ccc(N4CCOCC4)cc3)n2)cc1`, the outcome is reported as “inactive”.
With `COc1cc2ncnc(Nc3ccc(O)cc3)c2cc1OC` the outcome was “inactive”.
For `CC[C@@](C)(Nc1ccnc(-c2c[nH]c3ncccc23)n1)C(=O)NCC(F)(F)F`, the outcome was “inactive”.
For `[2H]C([2H])([2H])NC(=O)c1nnc(NC(=O)C2CC2)cc1Nc1cccc(-c2ncn(C)n2)c1OC`, the outcome was “inactive”.
